# Compound activity (PubChem)
# Pf apPOL inh: Pf-apPOL DNA polymerase inhibition | Recombinant Pf-apPOL, molecular beacon fluorescence, 1.5 h | inhibition, % at 10 µM | 210,000 tested, 0.25% active
# mHTT CaM bind: inhibitors of human mutant huntingtin-calmodulin interaction; inhibition, % at 15 µM; AID 1671202; 190,000 tested, 3.6% active; P42858; AlphaScreen His-mHTT/GST-CaM binding, luminescence
# Hits are given with their value; - = inactive; . = no result shown. The sample as a whole holds a higher share of hits than the screen did. No stated cut-off is given here; in the data, active means inhibition above about 50%; inactive means the rest.
SMILES,Pf apPOL inh,mHTT CaM bind
O=C(Nc1ccccc1Cl)c1ncn[nH]1,-,-
CC(=O)c1[nH]c2ccccc2c1-c1ccccc1,-,-
Cc1ccc(NC(=O)C(NC(=O)C2CCC(C)CC2)C(C)C)nc1 (stereo not drawn),-,-
O=C(CCc1cc2ccccc2[nH]c1=O)N1CCCCC1,-,-
Cc1ccc2c(Nc3cccc(C#N)c3)c(C(=O)N3CCCC3)cnc2n1,-,-
Cn1c(C(=O)Nc2ccc3c(c2)OCO3)cc2c1CCN(Cc1cccc(F)c1)C2,-,52
N#CC1=C(N)Oc2cc(O)ccc2C1c1ccc(Br)cc1 (stereo not drawn),-,-
CSc1ccc(N2CC(c3nnc(NC(=O)c4cccc(F)c4)o3)CC2=O)cc1 (stereo not drawn),-,62
CCOc1ccc(NC(=O)c2cc(Cl)ccc2Cl)c([N+](=O)[O-])c1,-,-
CCC(=O)Nc1nc2ccccc2n1C,-,-
CCc1cccc(NC(=O)C2CCN(c3cc(=O)n(C)c(=O)n3C)CC2)c1,-,65.6
CC(=O)Nc1ccc(Nc2nc(-c3ccc(Cl)cc3)cs2)cc1,-,76
CC(=O)C1=C(C)NC(SCC(=O)c2ccc(Cl)cc2)=C(C#N)C1c1cccc([N+](=O)[O-])c1 (stereo not drawn),-,-
Fc1ccc(-c2ccc(CNCc3ccco3)o2)cc1,-,-
COc1ccc(NC(=O)C(=O)NCC(C)C)c(OC)c1,-,-
CC(C)c1ccccc1NS(=O)(=O)c1ccc([N+](=O)[O-])cc1,-,-
O=c1[nH]c(/C=C/c2ccc3c(c2)OCO3)c([N+](=O)[O-])c(=O)[nH]1,-,-
O=C1CSC(c2cccc([N+](=O)[O-])c2)N1c1ccc(Oc2ccccc2)cc1 (stereo not drawn),-,78.0
Cc1ccccc1/C=C1\N=C(c2ccc(C)c([N+](=O)[O-])c2)OC1=O,-,55
CCn1nnc2c(N3CCN(C(=O)NC(c4ccccc4)c4ccccc4)CC3)ncnc21,-,-
Cc1cccc2nc(CSc3nnnn3-c3ccccc3)c(Br)n12,-,-
Cc1ccn2cc(CCNC(=O)c3ccc(C(F)(F)F)cc3)nc2c1,-,-
O=C1CC(c2ccccc2)CC2=C1C(c1ccccc1C(F)(F)F)Nc1ccccc1N2 (stereo not drawn),-,-
Cc1ccc(Cl)c(NC(=O)C2CN(S(C)(=O)=O)CC23CCCCC3)c1 (stereo not drawn),-,-
CC(C)c1ccc(CN2CCCN(C)CC2)cc1,-,-
SMILES,Pf apPOL inh,mHTT CaM bind
COc1cc(C(CC(=O)N2CCN(c3ccccc3)CC2)c2c(OC)cc(OC)c3ccc(=O)oc23)cc(OC)c1OC (stereo not drawn),-,71
Cc1ccc(S(=O)(=O)N=C2C=C(C(C)C)C(=O)C(C(C)C)=C2)cc1,-,-
O=C(Oc1ccc2c(c1)OC(=Cc1ccco1)C2=O)c1cccs1,-,58
CCOc1ccc(N/C=C/C(=O)c2cccs2)c([N+](=O)[O-])c1,-,-
COc1cc(NC(=O)C(C)(C)Oc2ccc(Cl)cc2)c(OC)cc1Cl,-,-
O=C(NCc1ccco1)Nc1ccc2snnc2c1,-,-
Cc1nnc2c(-c3ccccc3)nc3ccccc3n12,-,-
Cc1ccccc1NC(=O)c1ccc(-c2ccsc2)nc1,58.7,-
N#CC1=C(N)Oc2n[nH]c(C34CC5CC(CC(C5)C3)C4)c2C1c1ccc(O)cc1 (stereo not drawn),-,-
COC(=O)N1C/C=C\C(c2ccc(OC)cc2)N(Cc2ccc(F)cc2)C(=O)C1 (stereo not drawn),-,-
COc1ccc(CCCC(=O)Nc2ccc(I)cc2C)cc1,93,-
C=CCn1c(SCC(=O)Nc2ccc(F)cc2)nnc1-c1cccc(OC)c1,-,-
COc1ccc(-n2nc(C(=O)N3CCC(C)CC3)c3ccccc3c2=O)c(OC)c1,51,-
O=C(NCc1ccco1)C1CCCN(c2nc3nc[nH]c(=O)c3s2)C1 (stereo not drawn),-,-
N#CC1=C(N)Oc2c(C=Nc3ccccc3)ccc(O)c2C1c1ccccc1[N+](=O)[O-] (stereo not drawn),-,100.0
Cn1cc(-c2nc(C(=O)NCc3ccc(F)cc3Cl)cs2)c2cccnc21,-,-
COc1cc(C=C2Oc3cc(OCC#N)ccc3C2=O)cc(OC)c1OC,-,-
O=C(O)CSc1nnc2c(n1)[nH]c1ccccc12,-,-
Cc1ccc(C(C(=O)Nc2ccc3c(c2)OCO3)N(C)C(=O)Cc2c[nH]c3ccccc23)cc1 (stereo not drawn),-,93.0
Cn1c(N2CCCC(C(=O)Nc3cccc(C#N)c3)C2)cc(=O)n(C)c1=O (stereo not drawn),-,-
O=C(NCc1ccncc1)c1cccc(N2CCNC(c3ccccc3)C2)n1 (stereo not drawn),-,-
Cc1ccc2[nH]c3c(c2c1)CCCC3NC(N)=O (stereo not drawn),-,-
CCOc1cc(/C=C(\C#N)c2nc3ccccc3s2)ccc1O,-,56
CC1(C)C(C=C(Cl)Cl)C1C(=O)Nc1ccccc1[N+](=O)[O-] (stereo not drawn),-,56
CC(C)CC1C(=O)N(Cc2cn(Cc3ccco3)nn2)CCS(=O)(=O)N1Cc1ccc(-c2ccncc2)cc1 (stereo not drawn),-,-
SMILES,Pf apPOL inh,mHTT CaM bind
COc1ccc(C)cc1NC(=O)Cn1ccc2c(=O)[nH]ccc21,73,-
COc1cccc(/C=C2\Cc3ccccc3C2=O)c1OC,-,-
CC(=O)Nc1ccccc1/C=C/c1ccc2c(C)cc(C)c(O)c2n1,-,-
CCCN1CCN(c2ncc3c(n2)CCN(Cc2ccc(CC)cc2)C3)CC1,-,-
COc1ccc(C2C=C(C(=O)O)Nc3ncnn32)cc1 (stereo not drawn),-,-
COc1ccc(NC(=O)Cn2ccc3c(=O)[nH]ccc32)cc1Cl,78,-
Cc1ccc(S(=O)(=O)N2CCN(c3ccc(Cl)cc3[N+](=O)[O-])CC2C)cc1 (stereo not drawn),-,-
Cc1cccc(C2C=C(c3ccc(Cl)cc3)Nc3nnnn32)c1 (stereo not drawn),-,-
O=C(Oc1ccc2c(c1)OC(=Cc1cccs1)C2=O)c1cccc([N+](=O)[O-])c1,-,-
Cn1c(SCC(=O)O)nnc1-c1ccc(NC(=O)c2ccccc2Cl)cc1,85,-
Cc1cc(C)n(CCNC(=O)c2cc(-c3ccco3)on2)n1,-,-
CCOc1ccc(NC(=O)c2ccc(N3CCNC(c4ccccc4)C3)nc2)cc1 (stereo not drawn),-,-
CC(=O)Nc1ccc(C(=O)NCc2ccc(F)c(Cl)c2)c(N2CCCCC2)c1,-,99
O=C(Nc1ccccc1)C1=NN(c2ccccc2)C(=C2C(=O)NN=C2c2ccccc2)S1,-,.
CCOC(=O)CC(=O)CSc1ccc2nnc(-c3ccccn3)n2n1,-,83.1
COc1ccc(N2C(N)=C(C#N)C(c3ccc(F)cc3)C3=C2CC(C)(C)CC3=O)cc1 (stereo not drawn),-,-
CC(=O)Nc1ccc(SC[C@H](C)CN2CC[C@H](C(C)(C)C)CCC2=O)cc1,-,-
Oc1ccccc1-c1nc(-c2ccccc2)no1,-,-
Cc1ccc(NC(=O)N2CCCC(CCC(=O)N3CCOCC3)C2)cc1 (stereo not drawn),-,-
Cc1ccccc1Cn1nc(C)c(NC(=O)c2noc3c2CCCC3)c1C,-,-
